Assay results as given in ChEMBL document CHEMBL4888484, “Replenishing the malaria drug discovery pipeline: Screening and hit evaluation of the MMV Hit Generation Library 1 (HGL1) against asexual blood stage Plasmodium falciparum ,using a nano luciferase reporter read-out” (2022).
The whole screen tested about 150,000 compounds, of which about 540 (0.36%) showed an effect of 50% or more. The entries come from a sample that favours strong results as a whole.

What follows are molecules tested on Plasmodium falciparum (assay: Primary screen in NF54 nanoGlo assay, in single point, at 2uM, 72h; a lower Z score goes with more inhibition). Conditions: timepoint 72 hour.
Format: functional, Erythrocyte
In the case of `COc1ccc(Cl)cc1[C@H](C)NCc1nncn1C1CC1`, the “% Inhibition” value is reported as -13% and the Z score is reported as 2.01. In the case of `O=C(Nc1ccc(-n2cnnn2)cc1)c1coc(-c2ccccc2)n1`, the “% Inhibition” value is reported as -6% and the Z score is reported as 1.22. In the case of `O=C(c1ccc(O)cc1)N1CCN(Cc2ccccn2)[C@@H]2CS(=O)(=O)C[C@@H]21`, the “% Inhibition” value is reported as 3% and the Z score is reported as -0.42. With `C[C@@H](CNc1nc(-c2ccccc2)nc2ccccc12)N1CCOCC1` the “% Inhibition” value was -9% and the Z score was 1.51. With `Cc1c(C2=NO[C@H]3C(=O)N(c4ccc(Cl)cc4)C(=O)[C@@H]23)cnn1C` the “% Inhibition” value was -7% and the Z score was 1. In the case of `CCCCc1ccc(-n2c(NS(=O)(=O)c3ccc(Cl)cc3)c(S(=O)(=O)c3ccc(C)cc3)c3nc4ccccc4nc32)cc1`, the “% Inhibition” value is reported as 4% and the Z score is reported as -0.41. With `O=C(CN1C=CCC=C1c1nc(-c2ccc(Br)cc2)cs1)c1ccccc1` the “% Inhibition” value was 65% and the Z score was -4.25. In the case of `CCN(Cc1nc(C(N)=O)no1)Cc1c(F)cccc1Cl`, the “% Inhibition” value is reported as -6% and the Z score is reported as 1.04. In the case of `Oc1ccc2ncccc2c1[C@@H](Nc1ccccn1)c1cccc(Cl)c1`, the “% Inhibition” value is reported as 34% and the Z score is reported as -3.9. For `CCN(CC)CCN(CC)C(=O)c1cccc(-c2ccc(C)nc2N)c1`, the “% Inhibition” value was -7% and the Z score was 0.71. In the case of `Cc1nsc2ncc(C(=O)N3CCCCC3)c(N3CCC(C(=O)Nc4cc(F)ccc4F)CC3)c12`, the “% Inhibition” value is reported as 5% and the Z score is reported as -0.78. In the case of `Cc1cccnc1CCNC(=O)N(C)[C@@H](C)c1ccncn1`, the “% Inhibition” value is reported as -6% and the Z score is reported as 1.12. With `COc1ccc2[nH]c3c(c2c1)CC(C(=O)O)NC3c1ccc(OC)c(CN2CCN(c3ccccc3F)CC2)c1` (stereo not given) the “% Inhibition” value was 74% and the Z score was -11.3. With `C/C=C(\C)C(=O)N1CCC(N2CCC(C(=O)N3CCCC3)CC2)CC1` the “% Inhibition” value was -12% and the Z score was 1.74. For `CCC(C)(C)NC(=O)Cn1c(C)ccc(NS(=O)(=O)c2ccc(C)cc2)c1=O`, the “% Inhibition” value was -4% and the Z score was 0.69. For `CN1CCCN(c2ccc(NC(=O)c3nn(-c4ccccc4)c(=O)c4ccccc34)cc2F)CC1`, the “% Inhibition” value was 82% and the Z score was -6.28. For `CC1CN(C(=O)Cc2csc(-c3cccnc3)n2)CC(C)O1` (stereo not given), the “% Inhibition” value was -15% and the Z score was 2. In the case of `O=C(N[C@@H](Cn1nccn1)c1ccccc1)c1cc(-c2ccccc2)n[nH]1`, the “% Inhibition” value is reported as -4% and the Z score is reported as 0.69. With `COc1ccc(C(=O)c2oc3ccccc3c2NC(=O)c2csnn2)cc1Cl` the “% Inhibition” value was -18% and the Z score was 1.56. With `Cc1oc(-c2ccn[nH]2)cc1S(=O)(=O)Nc1ccc(F)c(Cl)c1` the “% Inhibition” value was 37% and the Z score was -0.01. With `NC(=O)CO[C@H]1CCOC[C@H]1NC(=O)c1ccc(Oc2ccccc2)o1` the “% Inhibition” value was 4% and the Z score was -0.64. With `c1cnc(NCc2cnc(N3CCCC3)s2)cn1` the “% Inhibition” value was -3% and the Z score was 0.38. With `Cc1cc[n+]2c(-c3ccccc3)cc(-c3ccccc3)nc2c1` the “% Inhibition” value was 60% and the Z score was -11.27. In the case of `O=C(Cn1ccc([C@H]2CCCNC2)n1)NCc1c(F)cccc1Cl`, the “% Inhibition” value is reported as 0% and the Z score is reported as -0.03. In the case of `COc1ccc(-c2nc(C)c(C(=O)Nc3n[nH]c(CC(C)C)n3)s2)cc1OC`, the “% Inhibition” value is reported as 15% and the Z score is reported as -2.32. With `CCOc1ccc([C@@]2(O)CN3CCCCCC3=[N+]2c2ccc(C)cc2)cc1` the “% Inhibition” value was 1% and the Z score was -0.19. `Cc1cc(C(=O)N2CCOC3(CCS(=O)(=O)CC3)C2)c(C)s1` was tested, and the “% Inhibition” value was -13% and the Z score was 1.28. In the case of `COc1ccc(NC(=O)c2ccc3nn(CC(=O)Nc4ccc(F)cc4)c(=O)n3c2)cc1`, the “% Inhibition” value is reported as -26% and the Z score is reported as 2.29. `Cc1ccccc1N1CCN(C(=O)CC[C@@H]2CN(Cc3ccccn3)CC[C@@H]2N2CCOCC2)CC1` was tested, and the “% Inhibition” value was 2% and the Z score was -0.27. In the case of `CCn1ccc(CNCCNc2ccncc2C)n1`, the “% Inhibition” value is reported as -3% and the Z score is reported as 0.68. `Cc1ccn2c(CN3CCN([C@H]4CCN(Cc5ccccc5)C4)CC3)c(C)nc2c1` was tested, and the “% Inhibition” value was 57% and the Z score was -7.67. In the case of `Cc1ccc(Nc2ccc(N3CCNCC3)nn2)nc1`, the “% Inhibition” value is reported as 47% and the Z score is reported as -6.37. In the case of `CN(C(=O)C(C)(C)Nc1ncc(C(F)(F)F)cc1Cl)c1ccc(Cl)cc1`, the “% Inhibition” value is reported as 59% and the Z score is reported as -7.64. With `O=C(Cn1nccn1)N1CCN(Cc2ccc3c(c2)OCO3)CC1` the “% Inhibition” value was 2% and the Z score was -0.28. For `COc1cccc(S(=O)(=O)N2CCC(c3cc(N)on3)CC2)c1`, the “% Inhibition” value was 19% and the Z score was -2.95. In the case of `Cc1cc(N(C)C)nc(NCCNC(=O)Nc2cccc(F)c2C)n1`, the “% Inhibition” value is reported as 20% and the Z score is reported as -2.61. With `C[C@@H](c1cccnc1)N(C)Cc1nc2c(s1)CCC2` the “% Inhibition” value was -18% and the Z score was 3.45. In the case of `Cc1n[nH]c(=O)c2c1cnn2-c1ccccc1`, the “% Inhibition” value is reported as 21% and the Z score is reported as -2.61. For `C=CCN(C)C(=O)NCc1ccc(Br)c(F)c1`, the “% Inhibition” value was 2% and the Z score was -0.18. `O=C(N[C@H]1CCc2ncccc2C1)c1cccc(B(O)O)c1` was tested, and the “% Inhibition” value was -4% and the Z score was 0.45. `Cc1nc(N2CCCC2)nc(C)c1NC(=O)c1cccc(F)c1` was tested, and the “% Inhibition” value was -5% and the Z score was 0.84. With `COc1ccc(C(=O)N(C(=O)c2ccc(OC)cc2)c2c3c(nc4ccccc24)CCCC3)cc1` the “% Inhibition” value was 69% and the Z score was -5.66. `CC(=O)NCCn1ccnc1-c1ccc(F)c(F)c1F` was tested, and the “% Inhibition” value was -9% and the Z score was 1.18. With `Cc1cccc(CN(Cc2cccc(C)n2)C[C@H]2CCCCO2)n1` the “% Inhibition” value was 90% and the Z score was -9.86. With `CC(=O)Nc1ccc2nc(N3CCC(C(=O)NC4CC4)CC3)cc(C)c2c1` the “% Inhibition” value was 8% and the Z score was -1.23. With `COc1ccc(C)c2sc(N(CCCn3ccnc3)C(=O)Cc3ccc(F)cc3)nc12` the “% Inhibition” value was 78% and the Z score was -7.85. In the case of `CCOc1ccc(-c2cn(Cc3ccncc3)nn2)cc1Cl`, the “% Inhibition” value is reported as -10% and the Z score is reported as 2.05. For `CN(CCNC(=O)CCc1cn(-c2ccccc2)nc1-c1ccc2c(c1)OCO2)C1CCCCC1`, the “% Inhibition” value was 63% and the Z score was -8.26. In the case of `CCC(=O)Nc1ccc(Oc2c(C)c(C(=O)O)nn2-c2ccccc2C)c(S(=O)(=O)N[C@@H](C)CC)c1`, the “% Inhibition” value is reported as -10% and the Z score is reported as 0.97. For `C=CC[C@]1(C(=O)O)CCCN(Cc2c(C)nn(CC)c2C)C1`, the “% Inhibition” value was -6% and the Z score was 1.
